{"source": "PubChem BioAssay", "note": "Where “and” joins values, the source holds several entries; their conditions need not be identical. Equal entries are not always repeated. A number with no mark means an inactive call. No rule for the calls is given here.", "data": [{"test": "compounds altering Cy5-DNA-NS3h complex signal – biochemical, LOPAC1280, artefact control for HCV NS3 helicase inhibitor project (AID 687037)", "details": "Cy5-DNA-NS3h complex fluorescence interference counterscreen", "values": [{"compound": "CC(C)C[C@H](NC(=O)[C@@H](O)[C@H](N)Cc1ccccc1)C(=O)O", "fluorescence ratio (interference)": 1}, {"compound": "CN(C)CCCC1(c2ccc(F)cc2)OCc2cc(C#N)ccc21", "note": "(stereo unspecified)", "fluorescence ratio (interference)": 1}, {"compound": "CC(C)NCC(O)c1ccc(NS(C)(=O)=O)cc1", "note": "(stereo unspecified)", "fluorescence ratio (interference)": 1}, {"compound": "O=C(c1ccc(OCCN2CCCCC2)cc1)c1c(-c2ccc(O)cc2)sc2cc(O)ccc12", "fluorescence ratio (interference)": 0.9}, {"compound": "NCC(O)c1ccc(O)c(O)c1", "note": "(stereo unspecified)", "fluorescence ratio (interference)": 0.9}, {"compound": "Cc1cnc(C(=O)NCCc2ccc(S(=O)(=O)NC(=O)NC3CCCCC3)cc2)cn1", "fluorescence ratio (interference)": 1}, {"compound": "CCN(CC)CC#CCOC(=O)C(O)(c1ccccc1)C1CCCCC1", "note": "(stereo unspecified)", "fluorescence ratio (interference)": 0.9}, {"compound": "COc1nc(C)nc(Cl)c1NC1=NCCN1", "fluorescence ratio (interference)": 0.9}]}, {"test": "signal quenchers or enhancers, Cy5 substrate/SSB – biochemical, NIH Clinical Collection, E. coli SSB, artefact control for HCV NS3 helicase inhibitor project (AID 743268)", "details": "Cy5-oligo bound E. coli SSB, fluorescence interference", "values": [{"compound": "O=C1CN2Cc3c(ccc(Cl)c3Cl)N=C2N1", "fluorescence ratio": 1.06}, {"compound": "COC(=O)C[C@](O)(CCCC(C)(C)O)C(=O)O[C@@H]1C(OC)=C[C@]23CCCN2CCc2cc4c(cc2[C@H]13)OCO4", "fluorescence ratio": 1}, {"compound": "CNCC[C@H](Oc1cccc2ccccc12)c1cccs1", "fluorescence ratio": "0.96 and 0.95"}, {"compound": "O=c1[nH]c(=O)n(C2CCCO2)cc1F", "note": "(stereo unspecified)", "fluorescence ratio": 1.08}, {"compound": "CSc1nc2cc(Oc3cccc(Cl)c3Cl)c(Cl)cc2[nH]1", "fluorescence ratio": 0.98}, {"compound": "CN(C)CCc1c[nH]c2ccc(Cn3cncn3)cc12", "fluorescence ratio": 1.13}, {"compound": "COc1ccc(C[C@H](C)NC[C@@H](O)c2ccc(O)c(NC=O)c2)cc1", "fluorescence ratio": 1.02}, {"compound": "CC(C)C[C@H](NC(=O)[C@@H](O)[C@H](N)Cc1ccccc1)C(=O)O", "fluorescence ratio": 0.92}]}]}
